FMDV antiviral: High Throughput Screening for Foot and Mouth Disease Virus Antivirals | FMDV antiviral cell-based qHTS | Potency, µM (top dose mostly 57.9 µM), for inactives: at the top dose activity change, negative = inhibition, hits mostly inhibitors | hit rate 1.2% among 410,000 | AID 1159524, 2015; calls by dose curve; tested in HEK293T cells; note: read-out not given here; potency is the fitted concentration of half-maximal effect; nearly all actives have a fitted effect of over 45% in size
Giardia FBPA inh: qHTS Assay for Inhibitors of Fructose-1,6-bisphosphate Aldolase from Giardia Lamblia; A8B2U2; purified Giardia FBPA; Potency, µM (titrated, usually from 59.6 µM), for the others: top-dose activity, negative = inhibition, hits mostly inhibitors; hit rate 0.71% among 290,000; note: potency is the fitted concentration of half-maximal effect; nearly all actives have a fitted effect of over 55% in size
Target sequence (A8B2U2 whole entry, looked up): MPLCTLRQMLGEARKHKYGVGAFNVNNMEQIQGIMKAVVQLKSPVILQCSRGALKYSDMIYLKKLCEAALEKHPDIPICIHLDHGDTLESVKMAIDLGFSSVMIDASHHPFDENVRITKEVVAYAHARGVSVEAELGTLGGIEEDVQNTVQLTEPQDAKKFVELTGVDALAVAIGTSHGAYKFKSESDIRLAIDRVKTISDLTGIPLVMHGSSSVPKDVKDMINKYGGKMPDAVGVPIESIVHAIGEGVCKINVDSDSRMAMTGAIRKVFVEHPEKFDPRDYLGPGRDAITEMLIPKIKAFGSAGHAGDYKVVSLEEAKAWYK
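Giardia FBPA (40 nM reagent) was preincubated 10 min at RT with compound (up to 57.5 uM final), then substrate plus GAPDH/TPI/NAD/arsenate coupling system with diaphorase/resazurin was added; resorufin fluorescence (525/598 nm) was read after 20 min.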
Sm TGR block: qHTS Assay for the Inhibitors of Schistosoma Mansoni Peroxiredoxins | hit rate 3% among 360,000 | Schistosoma mansoni thioredoxin glutathione reductase (TGR), Q962Y6 | purified TGR, DTNB reduction, TNB absorbance 405 nm | Potency, µM (doses to about 114 µM), for inactives: top-dose activity change, negative = inhibition, most hits filed as inhibitors; note: potency is the fitted concentration of half-maximal effect; nearly all actives have a fitted effect of over 60% in size
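Kinetic colorimetric format: TGR-catalysed, NADPH-driven DTNB reduction monitored via TNB absorbance. Enzyme dispensed at 20 nM; compound exposure 15 min at room temperature before reaction start.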
TbPYK inhibitor: qHTS of Trypanosoma Brucei Inhibitors; pyruvate kinase (Trypanosoma brucei), Q57TT1; TbPYK enzyme, Kinase-Glo Plus ATP luminescence, 45 min; Potency, µM (series often up to 76.8 µM), inactives show at the top dose activity, negative = inhibition, most hits filed as inhibitors; hit rate 0.12% among 410,000; AID 624173, 2012; note: potency is the fitted concentration of half-maximal effect; nearly all actives have a fitted effect of over 50% in size
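Glycolytic pyruvate kinase of T. brucei was incubated with substrate, test compound and 130 uM ADP for 45 minutes at room temperature. Luminescent Kinase-Glo Plus signal was measured after 10 minutes.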
RE007 growth inh: qHTS Assay for Inhibitors of the HIV-1 protein Vpr; S. pombe RE007 Vpr strain, BacTiter-Glo ATP luminescence, 24 h; Potency, µM (doses to about 92.2 µM), without a hit: at the highest dose activity change, negative = less growth, most hits filed as inhibitors; hit rate 0.21% among 360,000; AID 651644, 2012; active = well fitted falling curve with a large enough effect; inconclusive = small, poorly fitted or top-dose-only effect; inactive = no such curve, though single readings can be large or run the other way; note: potency is the fitted concentration of half-maximal effect; nearly all actives have a fitted effect of over 50% in size
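Fission yeast RE007 carrying one integrated HIV-1 vpr copy, seeded at OD 0.01 in PMG+AL medium with 23 nL pinned compound. Grown 24 h at 30 degrees; viability read by BacTiter-Glo luminescence after 5 min.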
HCMV inh: qHTS Assay for inhibitors of the human cytomegalovirus (HCMV) | HFF cells, HCMV-luciferase reporter, 72 h; stronger effect = lower value | activity change, negative = inhibition, % at 57.5 µM | hit rate 4.5% among 410,000 | AID 1259415, 2018; in the data active = activity change below about -60%; inconclusive = no clear call, values can overlap the other calls; inactive = above about -39%
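Screen run at 2 compound doses on HFFs infected with reporter HCMV, MOI 1 PFU/cell. Luciferase activity from cell lysates at 72 h post infection gave inhibition relative to buffer-only and Salinomycin wells.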
Active calls of the source: *; ? = inconclusive; / = no result given; + = active, no number; [ ] = remark or other dose. An excerpt weighted towards active compounds, which were near 7.7% of everything screened. Unless noted, calls come from the whole dose curve; as a rule, active = well fitted curve in the direction sought with a large enough effect; inconclusive = small, poorly fitted or top-dose-only effect, or another doubt; inactive = no such curve, though single readings can be large; an effect the other way counts as inactive or inconclusive. % is set by controls: 0 for no effect and ±100 for the full control effect.

SMILES	FMDV antiviral	Giardia FBPA inh	Sm TGR block	TbPYK inhibitor	RE007 growth inh	HCMV inh
COCCn1c(C)cc(C(=O)COc2cccnc2[N+](=O)[O-])c1C	-12.0%	?	?	1.2%	-5.6%	-84.4*
CCCCc1nnc(SCc2cc(=O)c3cc(F)ccc3[nH]2)n1C	-24.9%	/	3.6%	-1.5%	/	-15.3
COc1cccc(-n2c(SCC(=O)Nc3cccc(C)c3)nc3c([nH]c4ccccc43)c2=O)c1	0.0%	/	20.6%	-1.6%	/	15.0
Cc1cccc(NC(=O)c2cnc3sc(N4CCCC4)nn3c2=O)c1C	-3.9%	/	22.3%	1.9%	/	-37.0
O=S(=O)(Nc1cccnc1)c1ccccc1	6.4%	-1.5%	6.7%	-0.2%	-10.0%	29.8
S=c1[nH]cnc2scc(-c3ccc(Br)cc3)c12	-20.5%	0.3%	-0.5%	-3.3%	-1.5%	-86.8*
Cc1cccc(N2CCN(C(=O)c3ccc(NS(=O)(=O)c4ccc5[nH]c(=O)[nH]c5c4)cc3)CC2)c1C	12.3%	-7.2%	-4.6%	-1.9%	14.2%	-66.9*
Cc1nc2c(ccc3nc(NC(=O)C(c4ccccc4)c4ccccc4)sc32)s1	12.6µM*	-4.1%	2.0%	-1.8%	-4.3%	0.8
C#CCN1C(=O)C(O)(CC(=O)c2ccc(OC)c(OC)c2)c2cc(Br)ccc21 (centres undefined)	2.8%	/	-12.3%	3.9%	/	-62.0*
O=C(CSc1nnc(-c2cccc(F)c2)c(-c2cccc(F)c2)n1)NC1CCCCC1	-10.4%	/	5.8%	-5.8%	/	11.7
CC(C(=O)Nc1ccc(C(=O)O)cc1)N1C(=O)c2ccccc2C1=O (centres undefined)	-3.0%	-1.0%	15.1%	9.3%	1.1%	12.6
CCOC(=O)N=Nc1c2ccccc2c2nc3no[nH]c3nc12	2µM*	1.58µM*	57.8%	2.9%	5.01µM*	-100.1*
CC1=C(C(=O)Nc2ccccc2)C(c2ccc(O)cc2)n2nc(-c3ccc(Cl)cc3)nc2N1 (centres undefined)	0.0%	/	1.1%	2.6%	/	-5.8
CCCCC[C@H](O)C/C=C1/C(=O)C=C[C@@H]1C/C=C\CCCC(=O)O	/	0.0%	/	/	/	/
CC(C)CCOc1ccc(-c2c(=O)n(OCc3ccc([N+](=O)[O-])cc3)c3ccccc3[n+]2[O-])cc1	-14.0%	-4.5%	12.7%	-0.2%	12.9%	-69.0*
Cc1ccc(S(=O)(=O)N2C[C@H]3C(=O)C[C@@H](c4ccc(Cl)cc4)N(S(=O)(=O)c4ccccc4C)[C@H]3C[C@H]2c2ccc(Cl)cc2)cc1	-20.5%	/	/	5.0%	8.0%	-20.1
Cc1ccc(/C=C/C(O)=C2/C(=O)N(C)C3(C)CC2c2ccccc2O3)cc1 (centres undefined)	14.1µM*	-8.5%	-5.0%	-2.3%	1.2%	-97.5*
Cc1ccc(S(=O)(=O)N2CCC(C(=O)Nc3ccc(C)c(Cl)c3)CC2)cc1	?	/	-6.3%	-2.3%	/	19.9
CN(C)CC(C(=O)Cc1ccccc1)c1ccccc1 (centres undefined)	28.2µM*	/	/	1.4%	?	-96.5*
C[C@H](NC(c1cccc2nc(O)c(O)nc12)P(=O)(O)O)c1ccc(Br)cc1 (some centres undefined)	/	0.5%	/	/	/	/
CC1=Nc2ccccc2N=C(NC(=O)c2ccccc2)C1c1ccc(Cl)cc1 (centres undefined)	-16.7%	-8.9%	-2.6%	-0.1%	-12.9%	-63.0*
O=C(CSc1nnc(Cc2ccccc2)n1Cc1ccccc1)NCc1ccco1	-10.3%	5.4%	-33.0%	2.1%	-7.3%	?
CCCCCNC(=O)c1ccc(NS(=O)(=O)c2ccc3[nH]c(=O)[nH]c3c2)cc1	-9.0%	/	25.1µM*	1.3%	-0.8%	-95.0*
Cc1ccc(CNC(=O)C2CC3Cn4c(nc5cc6ccccc6cc54)C3N2C)o1 (centres undefined)	-16.5%	-8.5%	44.7µM*	2.1%	-16.3%	-100.6*
CCn1nc(C)c(NC(=O)CCCSc2nc(-c3ccco3)cc(C(F)(F)F)n2)c1C	?	0.5%	50.1µM*	1.5%	11.8%	-32.7
SMILES	FMDV antiviral	Giardia FBPA inh	Sm TGR block	TbPYK inhibitor	RE007 growth inh	HCMV inh
COc1ccc2c(C)cc(=O)oc2c1	-22.2%	0.2%	/	-3.1%	-3.5%	-101.9*
C[C@@H]1CN([C@@H](C)CO)C(=O)CCCn2cc(nn2)CO[C@H]1CN(C)C(=O)Nc1ccc(F)cc1	/	/	/	/	/	-8.0
CC(C)Cn1c(N)c(C(=O)COC(=O)c2ccc(Br)cc2)c(=O)n(C)c1=O	31.6µM*	/	/	-16.8%	-12.5%	-30.2
COc1ccc(-n2c(CN3CCOCC3)nc3ccc([N+](=O)[O-])cc3c2=O)c(OC)c1	-6.8%	-22.2%	44.7µM*	-7.0%	-1.2%	51.1
C=CCNC(=O)C1CC2Cn3c(nc4ccccc43)C2N1C (centres undefined)	-8.8%	-2.1%	?	0.4%	0.1%	24.0
O=C(CCCOc1ccccc1)Nc1ccc(Cl)cn1	27.9%	2.7%	7.6%	-16.3%	-0.4%	-65.1*
Cc1cccc(N2C(=O)CC(N3CCOCC3)C2=O)c1 (centres undefined)	-18.0%	2.4%	50.1µM*	-7.6%	-28.4%	6.0
COc1ccc(OC)c(C(=O)CC2OC(=O)c3ccccc32)c1 (centres undefined)	14.1µM*	3.9%	?	-15.3%	-3.4%	-89.7*
O=c1c2cc(NC(=S)NCCCN3CCC(Cc4ccccc4)CC3)ccc2nc2n1CCCCC2	-20.8%	1.5%	?	4.0%	-12.8%	-96.2*
CCc1ccc(NC(=O)Cn2c(=O)n(Cc3nc(C)no3)c(=O)c3cc4c(cc32)OCO4)cc1	-19.7%	/	3.1%	0.5%	/	39.0
CCOC(=O)c1c(C)nc(C)c(C(=O)OCC)c1-c1ccccc1	0.0%	7.2%	-7.2%	-14.0%	-14.0%	9.3
Cc1ccc(C)n1C1C(=O)N(Cc2ccc(C(C)C)cc2)c2ccc(F)cc21 (centres undefined)	/	/	/	/	/	26.9
Cc1ccc(Nc2nc3ccccc3c3nnc(C)n23)c(C)c1	-6.5%	/	1.7%	-0.4%[15.4 µM]	/	0.0
Cc1ccc(C(=O)N2CCN(c3ccc(NC(=O)COc4ccccc4C)cc3)CC2)cc1	14.1µM*	-7.6%	3.0%	2.5%	4.8%	?
Cc1ccc(C(=O)NCc2ccc(Cl)c(Cl)c2)o1	-10.1%	0.2%	-12.6%	1.0%	25.1µM*	28.5
O=c1c2cc(NC(=S)NCCN3CCCCCC3)ccc2nc2n1CCCCC2	-22.4%	0.6%	-1.7%	3.8%	18.9%	0.2
CCN(CC)S(=O)(=O)c1cccc(S(=O)(=O)c2cccc(S(=O)(=O)N(CC)CC)c2)c1	-4.4%	-2.0%	2.5%	-7.9%	0.7%	-68.6*
O=C(O)c1cccc(NS(=O)(=O)/C=C/c2ccccc2)c1	-6.5%	23.7%	0.0%	-13.3%	-1.1%	28.6
CCc1nc2cc(C(=O)NC3CCS(=O)(=O)C3)cc(NC(=O)c3ccccc3OC)c2n1C (centres undefined)	-11.1%	/	/	/	/	/
COc1cccc(CNc2nc3cc(-c4ccc(C)cc4)sc3c(=O)n2C)c1OC	4.6%	/	/	0.2%	-4.4%[18.4 µM]	2.2
COc1cccc(-c2cc(NC=O)c3ncc(-c4ccc(OC)c(OC)c4)n3c2)c1	-27.2%	/	/	-6.9%	15.3%	221.2

Assay outcomes deposited in PubChem BioAssay by National Center for Advancing Translational Sciences (NCATS).
